Screens from PubChem.
Coupling enz = inhibits coupling enzyme system, counter-screen for aldolase hits; coupling enzyme system counterscreen, AmpLite Red fluorescence; activity change, negative = inhibition, % at 58.2 µM, hits read low; actives 0.67% (n = 290,000); AID 2472; in the data active means activity change below about -30%; further: on the % scale 0 is the no-effect control and ±100 the full control effect
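First, compound is pin-transferred into glyceraldehyde-3-phosphate coupling-enzyme reagent at 57.5 uM final and held 10 min at RT. Next, substrate, coupling system and AmpLite Red are added. After 20 min RT, fluorescence (525/598 nm) is read.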
Tau FP inhib = inhibitors of human tau fibril formation; P10636; K18 P301L tau heparin fibrillization, Alexa594 FP, 6 h; Potency, µM (highest dose often 57.7 µM), for the others: at the highest dose activity, negative = inhibition, hits mostly inhibitors; actives 0.39% (n = 280,000); AID 1468; active means well fitted curve in the direction sought with a large enough effect; inconclusive means small, poorly fitted or top-dose-only effect, or another doubt; inactive means no such curve, though single readings can be large; an effect the other way counts as inactive or inconclusive; further: potency means the concentration at half of the fitted maximal effect; on the % scale 0 is the no-effect control and ±100 the full control effect; nearly all actives have a fitted effect of over 55% in size
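Quantitative HTS format: compounds meet 15 uM recombinant K18 P301L tau and Alexa 594-tau tracer in 100 mM sodium acetate pH 7; 20 uM heparin triggers fibrillization at 37 C over 6 hr; FP gives the signal.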
USP1-UAF1 inh = USP1/UAF1 (human) deubiquitinase inhibition; Potency, µM (series often up to 57.1 µM), for inactives: at the highest dose activity change, negative = inhibition, actives largely listed as inhibitors; recombinant USP1/UAF1, Ub-Rhodamine cleavage fluorescence; actives 0.23% (n = 390,000); O94782; active means well fitted curve in the direction sought with a large enough effect; inconclusive means small, poorly fitted or top-dose-only effect, or another doubt; inactive means no such curve, though single readings can be large; an effect the other way counts as inactive or inconclusive; further: potency means the concentration at half of the fitted maximal effect; on the % scale 0 is the no-effect control and ±100 the full control effect; nearly all actives have a fitted effect of over 60% in size
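High-throughput fluorogenic screen: 1nM USP1/UAF1 complex, Ub-Rho substrate 150nM final, 50mM HEPES pH 7.8 with 0.5mM EDTA, 0.1 mg/ml BSA, 1mM TCEP and 0.01% Tween-20.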
Tau fluor counter = counter-screen for tau fibril formation inhibitors; tau K18 P301L Alexa594 fluorescence, heparin fibrillization; Potency, µM (titrated, usually from 57.7 µM), for inactives: at the highest dose activity change, negative = decrease; actives 0.93% (n = 280,000); AID 1463; active means well fitted curve in the direction sought with a large enough effect; inconclusive means small, poorly fitted or top-dose-only effect, or another doubt; inactive means no such curve, though single readings can be large; an effect the other way counts as inactive or inconclusive; further: potency means the concentration at half of the fitted maximal effect; on the % scale 0 is the no-effect control and ±100 the full control effect; nearly all actives have a fitted effect of over 55% in size
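Human tau K18 P301L (15 uM unlabeled, 0.24 uM Alexa 594-labeled) in 100 mM sodium acetate pH 7 with 20 uM heparin, 6 hr at 37 C. ThT 30 uM added, 1 hr ambient; Alexa 594 FP and total fluorescence read at 555/632 nm.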
Tau ThT inhib = tau fibrillization inhibition (ThT binding). AID 1460. Potency, µM (top dose mostly 57.4 µM), for inactives: at the highest dose activity, negative = inhibition, usual class: inhibitors. actives 2.1% (n = 270,000). recombinant tau K18 P301L (four-repeat tau fragment), heparin-induced fibrillization, ThT fluorescence; active means well fitted curve in the direction sought with a large enough effect; inconclusive means small, poorly fitted or top-dose-only effect, or another doubt; inactive means no such curve, though single readings can be large; an effect the other way counts as inactive or inconclusive; further: potency means the concentration at half of the fitted maximal effect; on the % scale 0 is the no-effect control and ±100 the full control effect; nearly all actives have a fitted effect of over 55% in size
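Heparin-induced (20 uM) aggregation of recombinant human K18 P301L tau, 15 uM unlabeled with 0.24 uM labeled, pH 7 acetate buffer, 6 hr at 37 C with compound. Fibrils quantified by 30 uM ThT fluorescence after 1 hr ambient incubation.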
Casp1 catalase = caspase-1 inhibition with catalase present; shares compounds with Coupling enz; caspase-1 Ac-WEHD-AFC fluorescence rate, catalase buffer; Potency, µM (highest dose often 57.5 µM), for the others: at the top dose activity change, negative = inhibition, actives largely listed as inhibitors; 30 tested, under 10 active
Casp1 confirm = confirmation of allosteric or competitive inhibitors of human caspase-1 | shares compounds with Coupling enz | purified caspase-1, fluorogenic substrate cleavage | Potency, µM (series often up to 57.5 µM), for inactives: at the top dose activity change, negative = inhibition, hits mostly inhibitors | actives 20% (n = 60)
Casp7 confirm = blocks human caspase-7 activity in concentration-response. shares compounds with Coupling enz. recombinant caspase-7, fluorogenic substrate cleavage. Potency, µM (titrated, usually from 57.5 µM), for inactives: at the highest dose activity change, negative = inhibition, hits mostly inhibitors. 60 tested, under 10 active. AID 897; active means well fitted inhibition curve with a large enough effect in the main read-out, with a control signal flat, not every such curve was filed as active; inconclusive means small, poorly fitted or top-dose-only effect, or a change in a side signal; inactive means no such curve, though single readings can be large or run the other way
Casp7 cysteine = inhibits caspase-7 in cysteine buffer, redox counter-screen. shares compounds with Coupling enz. caspase-7 enzyme with cysteine, fluorogenic substrate, redox counterscreen. Potency, µM (doses to about 57.5 µM), inactives show at the top dose activity change, negative = inhibition, usual class: inhibitors. 60 tested, under 10 active. AID 908
Casp7 catalase = counter-screen for redox active caspase-7 inhibitors: catalase buffer; Caspase-7 Ac-DEVD-AFC fluorescence rate, catalase buffer; shares compounds with Coupling enz; 30 tested, under 10 active; Potency, µM (series often up to 57.5 µM), inactives show top-dose activity, negative = inhibition, hits mostly inhibitors; AID 909
CASP1 redox cys = caspase-1 inhibition with cysteine present; shares compounds with Coupling enz; recombinant caspase-1, fluorogenic substrate, cysteine buffer; Potency, µM (highest dose often 57.5 µM), inactives show at the highest dose activity change, negative = inhibition, actives largely listed as inhibitors; 60 tested, under 10 active
Numbers without * were called inactive; ? = inconclusive; . = not tested or not shown; [ ] = remark or other dose. The list is not random: actives were taken first. Their share in the collection is about 2.3%. Unless noted, the call rests on the fitted dose curve; in most records, active means well fitted inhibition curve with a large enough effect in the main read-out, with a control signal flat; inconclusive means small, poorly fitted or top-dose-only effect, or a change in a side signal; inactive means no such curve, though single readings can be large or run the other way.

SMILES	Coupling enz	Tau FP inhib	USP1-UAF1 inh	Tau fluor counter	Tau ThT inhib	Casp1 catalase	Casp1 confirm	Casp7 confirm	Casp7 cysteine	Casp7 catalase	CASP1 redox cys
COc1ccc(Oc2c(OC)cc([N+](=O)[O-])c3ncccc23)cc1	.	.	7%	.	.	.	.	.	.	.	.
CCc1ccc(CNc2ccc(O)cc2)cc1	-58*	7.1µM*	28µM*	?	3.2µM*	.	-5%	-3%	-4%	.	9%
Cc1ccc2c(c1)-c1c(cnn1CC(=O)N1CCN(c3ccccc3F)CC1)CO2	.	6%	-5%	-1%	-1%	.	.	.	.	.	.
[C-]1=CC=CC1.[C-]1=CC=CC1.[Cl-].[Cl-].[Ti+4]	.	.	.	.	.	.	?	-36%	-33%	.	-14%
COc1ccc2c(c1)C(=O)N(c1ccccc1OC)C(=O)C2	-11	-4%	?	-8%	-12%	?	?	-12%	-7%	-12%	?
COc1cc2c(Cc3c4c5c(cc(OC)c(OC)c5c5c(OC)c(OC)ccc35)CCN4C)c3c4c(cc(OC)c(OC)c4c2cc1OC)CCN3C	-33*	-4%	.	?	?	.	?	-43%	-8%	.	?
O=C(CSc1c2c(nc3ccc(Cl)cc13)CCCC2)N1CCN(c2ccc(Cl)cc2)CC1	.	-11%	-21%	-15%	?	.	.	.	.	.	.
COc1cc(/C=N/NC(=O)/C(=C\c2ccc3c(c2)OCO3)NC(=O)c2ccccc2)ccc1O	-2	15%	-8%	-18%	?	.	.	.	.	.	.
COc1cc2c(C=O)c3c4c(cc(OC)c(OC)c4c2cc1OC)CCN3C	-34*	-8%	.	?	14µM*	.	13µM*	?	-9%	.	?
O=C(COC(=O)c1cc(-c2ccco2)nc2ccccc12)NCc1ccc2c(c1)OCO2	2	?	-6%	-24%	-17%	?	?	?	-12%	-21%	?
COc1cccc(/C=N/NC(=O)c2cc3c(OC)ccc(OC)c3[nH]2)c1O	1	.	-23%	.	.	.	.	.	.	.	.
CC1CCN(C(=O)CN2CCSc3ccc(S(=O)(=O)N(C)C)cc32)CC1	.	8%	-25%	-8%	0%	.	.	.	.	.	.
O=C(Nc1ccc2c(c1)OCO2)C1CCCN(c2nc3ccccc3s2)C1 (centres undefined)	-7	?	-16%	?	?	1%	-9%	-7%	-4%	-6%	7%
O=c1cnnc(SCCc2ccccc2)[nH]1	11	?	-20%	-8%	-14%	4%	-6%	-2%	-6%	2%	5%
Nc1ccc(N)c(Cl)c1	.	.	.	.	.	.	-4%	1%	-3%	.	4%
Cc1ccc(S(=O)(=O)N[C@H]2COC(=O)C/C=C\[C@@H](C)[C@H](NS(=O)(=O)c3ccc(C)cc3)COC(=O)[C@H](C)NC(=O)C/C=C\[C@H]2C)cc1	4	-2%[11.6 µM]	.	-9%[11.6 µM]	?	.	.	.	.	.	.
CCOC(=O)Cc1ccc(NC(=O)N2CCSc3ccccc32)cc1	.	7%	?	-10%	-10%	.	.	.	.	.	.
CCN(CC)CCNC(=O)c1ccc2c(=O)n3nc(Nc4ccccc4)sc3nc2c1	.	2%	-24%	-1%	?	.	.	.	.	.	.
O=C(c1ccc(Cl)c(Cl)c1)N(Cc1ccco1)c1ccc(O)cc1	6	-10%	-18%	-26%	-10%	-10%	-3%	?	?	32µM*	8%
O=C1C(Cl)=C(NCCN2CCOCC2)C(=O)c2ncccc21	-12	?	.	?	13µM*	.	2.5µM*	?	-5%	.	-2%
N#Cc1cc(-c2ccccc2)oc1/N=C/c1ccccc1O	2	-3%	-9%	?	?	.	.	.	.	.	.
